The list is not random: actives were taken first. Their share in the collection is about 6.2%.
ATXN viability: cell viability loss in ATXN counter-screen. S2 cells (HEK-293 line with an ATXN2-luciferase reporter) viability, CellTiter-Fluor protease fluorescence, 24 h. Potency, µM (top dose mostly 56.7 µM), most hits filed as cytotoxic. hit rate 0.49% among 400,000. AID 651635; note: nearly all actives have a fitted effect of over 40% in size
KB-V1 MDR tox: kills drug-selected multidrug resistant KB-V1 cells; KB-V1 MDR cells viability, CellTiter-Glo, 72 h; Potency, µM (series often up to 46.1 µM), hits mostly cytotoxic; hit rate 3.4% among 400,000; AID 1347076; note: nearly all actives have a fitted effect of over 60% in size
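Cytotoxicity toward P-gp-expressing KB-V1 cells was determined as loss of CellTiter-Glo luminescence after 72 h at 37 degrees C. Compounds were tested in quantitative HTS format across a concentration range, with curves fitted to normalized data.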
KB-3-1 cytotox: kills parental KB-3-1 adenocarcinoma cells; KB-3-1 viability, CellTiter-Glo ATP luminescence, 72 h; Potency, µM (doses to about 46.1 µM), actives largely listed as cytotoxic; hit rate 1.4% among 400,000; note: nearly all actives have a fitted effect of over 60% in size
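KB-3-1 cells, DMEM (no phenol red) + 10% FBS; compound by pin transfer, 72 h, 37 °C. Readout: CellTiter-Glo luminescence after 10 min. Data normalized, curve-fitted.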
ATXN2 expr inh: inhibitors of ATXN2 expression; HEK-293 ATXN2-luciferase reporter, luminescence, 24 h; Potency, µM (titrated, usually from 57 µM), hits mostly inhibitors; hit rate 0.72% among 360,000; AID 1745845; note: nearly all actives have a fitted effect of over 55% in size
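ATXN2-luciferase reporter cells (luciferase flanked by upstream and downstream ATXN2 gene portions) were treated 24 h at 37 °C with compounds at up to 57 uM. SteadyGlo luminescence gave expression; GF-AFC fluorescence gave viability.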
HT1080-NT tox: kills 2HG-producing HT-1080-NT fibrosarcoma cells; HT-1080-NT fibrosarcoma viability, CellTiter-Glo ATP luminescence, 48 h; Potency, µM (doses to about 46.1 µM), most hits filed as cytotoxic; hit rate 1.6% among 360,000;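 note: NT is the 2HG producing partner of a matched IDH1 knockdown line; nearly all actives have a fitted effect of over 55% in size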
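HT-1080-NT; 750 cells/well; 5% FBS RPMI; 48 h compound, 37 degrees C; CellTiter-Glo luminescence; curve fitting and curve-class assignment.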
HT1080 IDH1KD tx: toxicity to HT-1080 IDH1 knockdown cells (counter line). HT-1080 IDH1 knockdown viability, ATP luminescence, 48 h. Potency, µM (highest dose often 46.1 µM), hits mostly cytotoxic. hit rate 2% among 360,000. AID 686971
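Luminescent ATP read-out (CellTiter-Glo, 10 min at room temperature) after 48 h compound exposure at 37 °C gave viability of IDH1-knockdown HT-1080 cells. Activity was normalised to DMSO and cell-free wells, then fitted as concentration-response curves.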
Hits are given with their value; 0 = inactive; ? = inconclusive; - = not tested or not shown; [ ] = remark or other dose. Calls come from the whole dose curve; as a rule, active = well fitted curve in the direction sought with a large enough effect; inconclusive = small, poorly fitted or top-dose-only effect, or another doubt; inactive = no such curve, though single readings can be large; an effect the other way counts as inactive or inconclusive.

SMILES	ATXN viability	KB-V1 MDR tox	KB-3-1 cytotox	ATXN2 expr inh	HT1080-NT tox	HT1080 IDH1KD tx
CN1CCC(N(C)S(=O)(=O)c2ccc(NC(=O)c3ccc(S(=O)(=O)N(C)C)cc3)cc2)CC1	0	0	0	0	0	0
CC(=O)c1ccc(NC(=O)C2CCN(S(=O)(=O)c3ccc4c(c3)CCCN4C(=O)C3CCC3)CC2)cc1	0	0	0	0	-	-
CN1CCN(c2cccc(Nc3nn4c(=O)c5ccc(Br)cc5nc4s3)c2)CC1	-	0	0	-	-	-
CCOC(=O)c1sc(NC(=O)CC(C)c2ccccc2)nc1C (configuration not stated)	0	?	?	0	?	9.2µM
COc1cccc(-n2c(SCc3cccc(C)c3)nc3c([nH]c4ccccc43)c2=O)c1	0	0	0	0	-	-
O=C(CN1CCN(Cc2ccc(Cl)cc2)C1=O)NCCCN1CCN(c2ccc(F)cc2)CC1	0	0	?	0	?	15.8µM
CCOc1ccc(NC(=S)N2CCC(C(=O)c3ccc(OC)cc3)CC2)cc1	0	0	0	-	0	0
C/C=C/c1ccc(OCC(=O)N(C)CC(=O)Nc2ccc(F)cc2)c(OC)c1	0	16µM	0	0	0	0
CCN(CC)CCC(=O)N1C/C(=C/c2ccccc2)C(=O)/C(=C\c2ccccc2)C1	13µM	?	0	24µM	?	2.9µM
COc1cc(CN(C)c2ncnc3sccc23)ccc1OC(F)F	0	8.2µM	?	0	0	0
CSc1nc2sc(-c3ccccc3)cc2c(=O)n1N	?	9.2µM	?	?	0	0
CCCCOc1ncnc2c1[nH]c1ccc(OC)cc12	0	0	0	0	0	0
CCOC(=O)C(Cc1ccnc2ccccc12)=NO	0	0	0	0	14.6µM	0
COc1cc(-c2c(C#N)c(N)nc3c2c(C)nn3-c2ccc(C)c(C)c2)cc(OC)c1OC	0	0	?	0	?	11µM
COc1cccc(CN2CCC3(CCC(CNC(=O)c4ccco4)O3)CC2)c1OC (configuration not stated)	0	-	-	-	-	-
O=C(Nc1ccc(CN2CCOCC2)cc1)c1ccc(-c2ccc(Cl)cc2Cl)o1	0	0	0	?	15µM	?
O=C(NCC1Cc2cccc(-c3ncccn3)c2O1)c1cccc(-c2ccccc2F)c1 (configuration not stated)	0	-	-	-	-	-
O=C(c1c(F)cccc1F)N1CCCC(c2nc(-c3ccc(Cl)cc3)no2)C1 (configuration not stated)	0	?	18µM	?	0	0
O=C(NCCN1CCOCC1)c1ccc(Cl)c(Cl)c1	0	0	0	0	0	0
Cc1nn2c(NCc3ccccn3)cc(C(C)C)nc2c1-c1ccccc1	?	?	0	-	0	?
COC(=O)c1cc(C)cc(=O)o1	0	0	0	0	0	0
CCOc1ccccc1C1C2=C(COC2=O)Nc2cc3c(cc21)OCO3 (configuration not stated)	?	3.66µM	1.16µM	0	1.16µM	0.651µM
O=C(O)C1C(c2ccccc2)C(C(=O)OCc2ccco2)C1c1ccccc1 (configuration not stated)	0	0	0	0	0	0
CCOC(=O)c1c(C)c(C(=O)NCc2ccc3c(c2)OCO3)c(C)n1CC	0	0	0	0	0	0
Cc1cccc(C(=O)Nc2ccc(N3CCN(c4ccc(C(F)(F)F)cn4)CC3)nc2)c1	0	0	0	0	0	0
SMILES	ATXN viability	KB-V1 MDR tox	KB-3-1 cytotox	ATXN2 expr inh	HT1080-NT tox	HT1080 IDH1KD tx
COCCn1c(SCC(=O)c2[nH]c(C)c(C(C)=O)c2C)nc2ccccc21	0	16µM	0	0	0	0
Cc1cccc(CCNc2ncnc3onc(-c4ccc(Cl)cc4)c23)c1	0	21µM	0	0	-	-
CC(=O)Oc1ccc(N(C(C)=O)S(=O)(=O)c2ccccc2)c2ccccc12	0	0	0	-	?	0
CC1C=CC=CC=CC=CC=CC=CC=CC(OC2OC(C)C(O)C(N)C2O)CC2OC(O)(CC(O)CC(O)C(O)CCC(O)CC(O)CC(=O)OC(C)C(C)C1O)CC(O)C2C(=O)O (configuration not stated)	?	?	4.1µM	0	4.6µM	9.2µM
O=C(O)CC/C(=N/Nc1ccc([N+](=O)[O-])cc1)C(=O)O	?	0	0	0	1.64µM	5.8µM
Cc1cc2cc(CCNC(=O)C(=O)c3c[nH]c4ccccc34)c(=O)[nH]c2cc1C	?	?	0	0	?	13µM
O=S(=O)(Nc1ccc(Cc2ccncc2)cc1)c1ccc(Cl)s1	0	0	0	0	0	0
Cc1ccc(N=C2NC(=O)/C(=C/c3cccn3C)S2)c(C)c1	?	23µM	0	0	0	0
CC(C)OC(=O)CSc1nc(N)c(C#N)c(-c2cccs2)c1C#N	0	21µM	0	0	?	0
COc1ccc(N(CC(=O)NC2CCCC2)C(=O)Cn2nnc(-c3ccc(C)cc3)n2)cc1	0	16µM	0	0	0	0
CCOCc1cnc(C)nc1NCC(=O)c1c(C)[nH]c2ccccc12	0	0	23µM	0	0	0
COc1ccc2cc(CN(Cc3cccnc3)S(=O)(=O)c3ccccc3)c(=O)[nH]c2c1	0	16.4µM	?	0	0	0
COc1ccc(-n2cnc3cc(C(=O)NCC4CCCO4)ccc32)cc1 (configuration not stated)	0	0	?	0	0	0
O=C(COc1ccccc1)NCc1ccccc1	0	0	0	0	0	0
c1ccc(COc2ccccc2CNC2CCCC2)cc1	0	?	0	0	0	0
COC(=O)CNC(c1ccccc1)c1cc(Cl)ccc1NC(=O)c1cccc(Cl)c1 (configuration not stated)	0	5.2µM	0	0	0	0
O=C1OCC2=C1C(c1ccc(F)cc1)c1cc3c(cc1N2)OCO3 (configuration not stated)	?	0.146µM	0.0366µM	?	0.184µM	0.116µM
Cc1ccc(C)c(N(CC(=O)Nc2cc(Cl)ccc2Oc2ccccc2)S(C)(=O)=O)c1	0	21µM	?	0	0	0
Cc1ccc(P(=O)(O)c2ccc(C)cc2)cc1	0	0	0	0	0	0
CCN1c2ccccc2NC2N=C(OC)C(c3ccccc3)C21 (configuration not stated)	0	?	0	?	11µM	8.9µM
COc1ccc(C)cc1-n1nnnc1SCc1cc(=O)n2cc(C)ccc2n1	0	7.31µM	?	0	0	0
O=C(Nc1ccccc1N1CCCC1)c1cccc(-c2cc3ccccc3oc2=O)c1	0	3.7µM	0	0	0	0
Cc1ccc(S(=O)(=O)Nc2ccc(Nc3nccn4c(-c5ccc6ccccc6c5)cnc34)cc2)cc1	0	11.6µM	0	0	0	0
CC1=C(C(=O)Nc2ccc(C)cc2C)C(C(C)C)n2nc(SCc3ccccc3Cl)nc2N1 (configuration not stated)	0	0	0	0	-	-

Screening data (PubChem BioAssay)
